Assay outcomes: PubChem BioAssay, several laboratories
ABCB6 inh 2: inhibitors of human ABC transporter ABCB6. 360,000 compounds, 0.19% hits. AID 602162. Q9NP58. K562-ABCB6 porphyrin accumulation, flow cytometry, 1 h; stronger effect = lower value. fluorescence ratio to DMSO, % at 10 µM;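 active means fluorescence ratio to DMSO below 75%, the collection mean minus 3 SD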;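 further: signal is porphyrin accumulated inside mitochondria; 100% equals median channel fluorescence of DMSO control wells; lower ratio means ABCB6 inhibition with less porphyrin fluorescence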
GSIS activator: GLuc luminescence reporter in INS-1E cells, primary screen for activators of glucose-dependent secretion of insulin | INS-1E GLuc reporter insulin secretion, 2-3 h | activation, % at 16.6 µM | 370,000 compounds, 0.61% hits | AID 743287;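 active means lowest replicate activation of at least 40%, so every replicate reaches that level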;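 further: 0% = median of neutral control wells and 100% = median of IBMX positive control wells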
iPSC survival up: increases survival of single human iPS cells | 360,000 compounds, 0.044% hits | hiPSC single-cell survival, ATPlite luminescence; 100% = ROCK inhibitor wells, 0% = DMSO | survival enhancement, % at 20 µM; in the data active means survival enhancement above about 18%;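 further: cells exposed to compounds for 16 hours before the ATP read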
CendR NRP1 mod: alters CendR peptide binding to human NRP-1. O14786. FAM-RPARPAR peptide binding to NRP-1, fluorescence polarization. inhibition, % at 25 µM. 360,000 compounds, 0.85% hits;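 active means inhibition or corrected inhibition above about 18%, plus a signal ratio from 0.5 to 1.5, limit read from the data, passing the limit was not always enough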
Target sequence (O14786 whole entry, looked up): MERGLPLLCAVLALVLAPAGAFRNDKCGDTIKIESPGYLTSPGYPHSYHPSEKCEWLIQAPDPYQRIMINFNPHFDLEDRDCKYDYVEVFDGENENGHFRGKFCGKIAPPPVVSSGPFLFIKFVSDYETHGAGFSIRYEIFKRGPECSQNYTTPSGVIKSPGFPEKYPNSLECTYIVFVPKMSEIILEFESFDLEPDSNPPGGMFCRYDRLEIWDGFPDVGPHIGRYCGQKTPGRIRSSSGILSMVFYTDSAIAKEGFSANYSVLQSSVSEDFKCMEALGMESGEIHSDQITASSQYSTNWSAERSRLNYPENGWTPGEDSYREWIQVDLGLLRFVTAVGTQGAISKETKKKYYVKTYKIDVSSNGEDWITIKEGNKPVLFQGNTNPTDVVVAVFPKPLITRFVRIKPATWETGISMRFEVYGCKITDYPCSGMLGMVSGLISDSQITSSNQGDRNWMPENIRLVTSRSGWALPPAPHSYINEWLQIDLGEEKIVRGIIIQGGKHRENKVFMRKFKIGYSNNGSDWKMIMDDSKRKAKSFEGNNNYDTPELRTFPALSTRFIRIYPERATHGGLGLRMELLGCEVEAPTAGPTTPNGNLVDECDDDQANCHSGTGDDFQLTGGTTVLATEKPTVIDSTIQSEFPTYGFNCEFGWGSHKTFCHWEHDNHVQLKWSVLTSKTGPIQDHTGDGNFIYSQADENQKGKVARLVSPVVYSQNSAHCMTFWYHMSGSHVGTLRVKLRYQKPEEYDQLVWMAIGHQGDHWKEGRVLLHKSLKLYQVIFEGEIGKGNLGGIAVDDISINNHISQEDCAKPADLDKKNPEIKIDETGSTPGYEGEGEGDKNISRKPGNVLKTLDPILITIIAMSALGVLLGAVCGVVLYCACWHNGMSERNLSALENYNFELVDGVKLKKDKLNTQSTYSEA
ARNT-TACC3 inh: disrupts binding between human ARNT and TACC3. Q9Y6A5. AlphaScreen His-ARNT PAS-B/GST-TACC3 binding, luminescence; TACC3 fragment carries E629A point mutation. inhibition, % at 9.99 µM. 390,000 compounds, 0.66% hits;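 active means mean inhibition of replicates at least 50% and at least half of replicates each reaching 50%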;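 further: 0% = complete ARNT plus TACC3 wells and 100% = ARNT alone without TACC3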
* hit, by the source's call; x = not tested or not shown. This is a sample that favours compounds with a hit; in the whole collection about 1.8% have one here.

SMILES | ABCB6 inh 2 | GSIS activator | iPSC survival up | CendR NRP1 mod | ARNT-TACC3 inh
CCCNC(=O)[C@@H]1[C@@H](CO)[C@@H]2Cn3c(ccc(/C=C/c4ccccc4)c3=O)[C@H]1N2C(=O)c1cccnc1 | x | 2 | x | x | -9
CC(=O)Nc1ccc2c(c1)C(=O)N(C)[C@@H]1CC[C@@H](CC(=O)N3CCc4ccccc4C3)O[C@H]1CO2 | x | -4 | x | x | 3
CC(C)CCN1C(=O)CSCC1(C)C(=O)NC(C)C (stereo not given) | x | 43* | x | 9 | x
CCOc1ccc(OCc2ccc(C(=O)NC(C)C)o2)cc1 | 102 | 0 | 0 | -7 | -1
COc1ccc(CCN(C)C(=O)Cc2ccc(-c3ccccc3)cc2)cc1OC | 90 | -22 | 0 | 1 | -2
Cc1cc(NC(=O)CSc2nnc(CNC(=O)c3cccc(C(F)(F)F)c3)o2)no1 | 99 | 2 | 0 | -2 | 46*
O=C(/C=C/c1ccc(Br)cc1)c1ccc(NC(=O)c2ccco2)cc1 | 92 | 114* | -2 | -20 | x
Cc1ccc(NC(=O)c2oc3ccc(S(=O)(=O)N4CCOCC4)cc3c2C)cc1C | 92 | 79* | 4 | 2 | -1
O=C(Nc1ccc2[nH]ncc2c1)C1CCC1 | 93 | 17 | 2 | -3 | 8
Oc1ccc(CNc2ccccc2)c2cccnc12 | 90 | x | -4 | -7 | 48*
CCCN1C[C@H](C)[C@H](OC)CN(C)C(=O)c2cc(NC(=O)COC)ccc2OC[C@@H]1C | x | -8 | x | x | -6
OCc1ccnc2c(O)cccc12 | 101 | x | 0 | -4 | 66*
COc1ccc(NC(=O)Nc2cccc3c2O[C@@H](CN(C)Cc2ccc(C(F)(F)F)cc2)[C@@H](C)CN([C@@H](C)CO)C3=O)cc1 | x | -16 | x | x | 6
CO[C@@H]1CN(C)C(=O)c2cc(NC(=O)NC(C)C)ccc2OC[C@@H](C)N(C(=O)C2CCC2)C[C@@H]1C | x | 10 | x | x | 12
O=C(CSc1ccc2nnc(-c3ccccn3)n2n1)Nc1ccccc1 | 94 | -4 | 0 | 0 | 47*
Cc1cc(Br)c2c(c1)C1(OCCO1)C(=O)N2 | 95 | 41* | 0 | 12 | 9
COc1cccc(C(=O)Nc2nnc(CCS(=O)(=O)c3ccc(C)cc3)s2)c1 | 104 | 8 | 0 | 7 | -34
O=[N+]([O-])c1ccc(/C=N/n2c(-c3cccnc3)n[nH]c2=S)cc1 | 99 | 1 | 2 | 0 | -5
COc1cc2c(cc1OC)C1=C(C#N)CCC(=NC(=O)c3ccco3)N1CC2 | 103 | 75* | -1 | 11 | -2
COc1ccccc1CNC(=O)C[C@H]1C[C@@H]2c3cc(NS(C)(=O)=O)ccc3O[C@@H]2[C@H](CO)O1 | x | 0 | x | x | 2
Cc1c(C(=O)/C=C/N(C)C)nnn1-c1ccc(Cl)c(Cl)c1 | 97 | 14 | 1 | 0 | -3
Cc1ccccc1NC(=O)Cn1c(C)nc2ccc(N)cc2c1=O | 97 | -4 | -2 | 24* | 6
COCCn1c(C)cc(C(=O)COC(=O)C23CC4CC(CC(O)(C4)C2)C3)c1C | 2.0* | x | 2 | -2 | -10
CC(=O)c1c(O)cc(C)n(Nc2nc(C)cc(C)n2)c1=O | 96 | x | 2 | 7 | 73*
CO[C@@H]1CN(C)C(=O)c2ccc(NS(=O)(=O)c3ccc(Oc4ccccc4)cc3)cc2OC[C@@H](C)NC[C@@H]1C | x | -1 | x | x | x
SMILES | ABCB6 inh 2 | GSIS activator | iPSC survival up | CendR NRP1 mod | ARNT-TACC3 inh
C[C@@H]1CN([C@H](C)CO)C(=O)c2cc(N(C)C)ccc2O[C@@H](C)CCCCO[C@@H]1CN(C)Cc1ccc(C(=O)Nc2ccccc2N)cc1 | x | 20 | x | x | x
OC(c1ccccc1)(c1ccccc1)C1CCN(CCCOc2cc(F)cc(F)c2)CC1 | x | -42 | x | x | x
Cc1cc(N=Nc2c(O)c3ccccc3[nH]c2=O)ccc1N=Nc1ccc(C(=O)N(C)C)cc1 | 93 | -9 | -1 | 23* | 2
COc1ccc2c3c(n(C)c2c1)[C@@H](CO)NCC31CCN(C(=O)c2cccc(F)c2)CC1 | x | 6 | x | x | x
CCCNC(=O)N1CC2(CCN(Cc3ccncc3)CC2)c2c(n(C)c3cc(OC)ccc23)[C@H]1CO | x | -7 | x | x | x
COc1ccc(-c2nnc(-c3cc(OC)c(OC)c(OC)c3)o2)cc1OC | 95 | x | 2 | 6 | -9
COc1ccc(/C=C2\SC(=NCc3ccccc3)N(Cc3ccccc3)C2=O)cc1OC | 95 | 16 | -3 | -2 | -6
Nc1[nH]c(N=NC(=O)c2ccc(F)cc2)c2ccccc12 | 99 | 17 | -2 | -5 | -4
CS(=O)(=O)N1CCN(c2ccc(NC(=O)c3ccc(-c4ccc(Cl)cc4)o3)cc2)CC1 | 104 | 80* | -2 | 2 | x
COCCNC(=O)C1CC(c2ccc(C(F)(F)F)cc2)=NO1 (stereo not given) | 97 | -12 | 4 | 28* | 1
CO[C@@H]1CN(C)C(=O)c2cc(NC(=O)Cc3ccccc3)ccc2OC[C@@H](C)N(C(C)=O)C[C@H]1C | x | -7 | x | x | -2
COc1cc(-c2nc(-c3cccnc3)no2)cc(OC)c1OC | 100 | 15 | -3 | -8 | -3
CCOC(=O)c1cc2c(=O)n3ccccc3nc2n(CC2CCCO2)c1=NC(=O)/C=C/c1ccccc1 (stereo not given) | 85 | 16 | 0 | 29* | -3
CCOC(=O)c1c(N)c(C#N)c2n1CCCC2 | 103 | 71* | 3 | -7 | 1
OCCCNC(=S)Nc1ccc2nc(-c3ccccn3)c(-c3ccccn3)nc2c1 | 97 | x | 1 | 12 | 60*
C[C@H](CO)N1C[C@H](C)[C@@H](CN(C)C(=O)C2CCOCC2)Oc2ncc(C3=CCCCC3)cc2C1=O | x | -4 | x | x | -3
O=C(c1ccccn1)N1C[C@@H]2[C@H](c3ccccc31)[C@H](CO)N2C(=O)C1CC1 | x | 3 | x | x | 49*
N=c1c2c(n(Cc3ccc(Cl)cc3)c3c1CCC3)CCC2 | 92 | -17 | -2 | 8 | -5
C[C@@H]1CN([C@H](C)CO)C(=O)c2cc(C#CC3CC3)cnc2O[C@@H]1CN(C)C(=O)Nc1ccc(F)cc1 | x | -7 | x | x | x
CO[C@@H]1CN(C)C(=O)c2cc(NC(=O)CC(F)(F)F)ccc2OC[C@H](C)N(S(=O)(=O)c2cn(C)cn2)C[C@@H]1C | x | 3 | x | x | x
CCCN(C)C[C@H]1OCCCC[C@H](C)Oc2ccc(NS(=O)(=O)c3ccc(C)cc3)cc2C(=O)N([C@@H](C)CO)C[C@@H]1C | x | -2 | x | x | -3
CCOC(=O)c1cc([N+](=O)[O-])c([N+](=O)[O-])cc1NC(C)=O | 104 | 61* | -3 | 6 | 4
